Bioassay records (PubChem BioAssay)
An excerpt weighted towards active compounds, which were near 7.5% of everything screened.
SMN2 splice enh – increases expression of the SMN2 splice variant. HEK293 SMN2-luciferase splicing reporter, luminescence, 30-36 h. Potency, µM (series often up to 46.1 µM), inactives show top-dose activity change, positive = activation, usual class: activators. actives 2.8% (n = 210,000). AID 1458; also: % of control where 0% means no effect; nearly all actives have a fitted effect of over 55% in size
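qHTS luciferase splicing reporter: luminescence rises when SMN2 exon 7 is included in transfected HEK293 cells. Compound exposure lasted 30-36 h at 37C, with 4.5 mM final sodium butyrate as control, followed by a ONE-Glo read.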
Rab9 promoter act – activates the Rab9 promoter. Huh7 Rab9 promoter-luciferase reporter, luminescence, 24 h. actives 2.8% (n = 320,000). Potency, µM (top dose mostly 9.22 µM), for the others: at the top dose activation, negative = inhibition, most hits filed as activators; also: % of control where 0% means no effect; nearly all actives have a fitted effect of over 60% in size
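Stable Rab9-luc Huh7, 1500 cells/well, 2 h settle; cmpd in DMSO, 24 h, 37 °C/5% CO2; luciferase reagent 10 min RT; luminescence.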
NPC1 promoter act – activates the NPC1 promoter. Huh7 NPC1 promoter luciferase reporter, 24 h. Potency, µM (top dose mostly 9.22 µM), inactives show at the highest dose activation, most hits filed as activators. actives 2.4% (n = 320,000); also: % of control where 0% means no effect; nearly all actives have a fitted effect of over 60% in size
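Compounds in DMSO were transferred onto Huh7 NPC1-luciferase reporter cells pre-incubated 2 h; after 24 h at 37 °C, Amplite reagent was dispensed and luminescence recorded 10 min later.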
Luc counter – blocks Kinase-Glo luciferase, a counter-screen artifact; Q27757; Kinase-Glo luciferase, ATP luminescence, 8 min; Potency, µM (doses to about 38.3 µM), for the others: top-dose activity change, negative = inhibition, hits mostly inhibitors; actives 0.28% (n = 200,000); also: % is scaled to controls: 0 for no effect and ±100 for the full control effect; nearly all actives have a fitted effect of over 60% in size
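Luminescence was the read-out, taken after 8-minute incubation at ambient temperature. Luciferase turned over luciferin with 10 uM ATP in imidazole pH 7.2 buffer containing KCl, MgCl2, Tween 20 and BSA.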
FLuc modulator – firefly luciferase modulation, counter-screen for miR-21 project; P08659; purified FLuc, Km substrates, luminescence inhibition; Potency, µM (top dose mostly 57.5 µM), inactives show top-dose activity change, negative = inhibition, most hits filed as inhibitors; actives 6.9% (n = 360,000);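 also: plate controls were vehicle for no effect and reference inhibitor for full effect; nearly all actives have a fitted effect of over 55% in size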
Target sequence (P08659 whole entry, looked up): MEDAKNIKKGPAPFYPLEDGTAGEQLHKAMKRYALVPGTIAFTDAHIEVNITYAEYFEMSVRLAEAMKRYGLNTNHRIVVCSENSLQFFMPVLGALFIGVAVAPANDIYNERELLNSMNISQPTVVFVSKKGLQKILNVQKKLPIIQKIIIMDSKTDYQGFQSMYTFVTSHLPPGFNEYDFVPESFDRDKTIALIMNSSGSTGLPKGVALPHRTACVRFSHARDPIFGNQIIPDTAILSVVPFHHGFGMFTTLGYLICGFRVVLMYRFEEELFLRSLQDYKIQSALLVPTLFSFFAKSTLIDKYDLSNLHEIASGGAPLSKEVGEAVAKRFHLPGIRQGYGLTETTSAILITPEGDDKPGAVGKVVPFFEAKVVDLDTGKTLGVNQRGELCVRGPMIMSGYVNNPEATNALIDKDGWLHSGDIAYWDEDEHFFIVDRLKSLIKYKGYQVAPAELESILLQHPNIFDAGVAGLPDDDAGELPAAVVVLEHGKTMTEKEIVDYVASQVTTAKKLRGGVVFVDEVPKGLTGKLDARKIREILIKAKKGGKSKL
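Purified P. pyralis luciferase, 10 nM final, with Km-level 10 uM D-luciferin and 10 uM ATP in 50 mM Tris acetate pH 7.5, 10 mM Mg acetate, 0.01% Tween-20, 0.05% BSA; 6-point qHTS titration about 60 µM downward; luminescence read.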
ELG1 genotoxic – induces genotoxicity in HEK293T cells with luciferase-tagged ELG1 | HEK293T ELG1-luciferase reporter, luminescence, 16 h | Potency, µM (doses to about 46 µM), without a hit: top-dose activity change, positive = activation, usual class: activators | actives 1.3% (n = 330,000) | AID 504466; also: % of control where 0% means no effect; nearly all actives have a fitted effect of over 60% in size
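Screening used a luciferase reporter fused to human ELG1 in HEK293T cells. Luminescence was read on a CCD plate imager after 16 hr exposure and 30 min ONE-Glo incubation.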
The depositor's hits bear a star; ? = inconclusive; / = not tested or not shown; [ ] = remark or other dose. Calls follow the shape of the dose curve; as a rule, active = well fitted curve in the direction sought with a large enough effect; inconclusive = small, poorly fitted or top-dose-only effect, or another doubt; inactive = no such curve, though single readings can be large; an effect the other way counts as inactive or inconclusive. Potency is read from the fitted curve at half-maximal effect.

SMILES	SMN2 splice enh	Rab9 promoter act	NPC1 promoter act	Luc counter	FLuc modulator	ELG1 genotoxic
Cc1nc(-c2ccc(Cl)cc2)sc1C(=O)O	11µM*	?	?	-1%	15µM*	?
O=S(=O)(c1ccccc1)N1CCN(c2nc3ccccc3s2)CC1	-4%	?	21%	3%	5%	?
CSc1nnc(-c2cc3c(s2)-c2ccccc2CC3)o1	18µM*	?	12%	1%	4.8µM*	?
COc1ccc2nc(NC(=O)CCn3cccc3)sc2c1	-10%	-8%	?	-9%	-7%	0%
Cc1c(Cc2ccccc2)sc(NC(=O)c2ccco2)c1C(N)=O	-15%	-4%	4%	-1%	7.6µM*	8%
CCCCOc1ccc(CSc2ncn[nH]2)cc1	10%	?	?	-4%	7.6µM*	14%
COc1cc(CN(CC2CCCO2)C(=O)c2ccc(F)cc2)cc(OC)c1OC (stereo unspecified)	3%	/	/	/	-3%	/
CCCOc1ccc(CNC(=O)c2oc3ccc4c(c3c2C)C(=O)CC(C)(CC)O4)cc1 (stereo unspecified)	-23%	/	/	/	?	/
CC(=O)Nc1cccc(NC(=O)c2ccc(C(=O)Nc3cccc(NC(C)=O)c3)nc2)c1	16%	17%	15%	-11%	3.8µM*	11%
COc1cccc(OC)c1C1=CC(=O)C[C@H](c2ccc3c(c2)OCO3)C1	/	-3%	-1%	/	0%	-1%
COc1cc(NC(=O)CSc2nc3ccccc3nc2Cc2ccccc2OC)cc(OC)c1	/	/	/	/	-5%	/
CCCCCn1c(CCCNC(=O)c2cccc(C)c2)nc2ccccc21	4%	/	/	/	-2%	/
CC(=O)Nc1cccc(-c2csc(Nc3cc(C)ccn3)n2)c1	?	1.3µM*	2.5µM*	-3%	2.7µM*	-14%
COc1cc2c(=O)c(S(=O)(=O)c3ccc(C)cc3)cn(Cc3cccc(C)c3)c2cc1OC	-14%	/	/	/	-1%	/
CCC(C)NC(=O)CSc1nnc(-c2ccc(Cl)cc2)n1N (stereo unspecified)	-8%	-5%	-6%	2%	-2%	-3%
COc1ccc(CNC(=O)c2cnc3sc(N4CCCC4)nn3c2=O)cc1OC	/	/	/	/	-7%	/
N#CC1(NC(=O)CSc2nnc(-c3ccccc3F)o2)CCCCC1	/	-4%	-4%	/	4%	1%
O=C(OCC(=O)N1CCCC1=O)c1nc(Cl)c(Cl)c(Cl)c1Cl	/	-2%	-20%	/	-1%	-23%
O=C(Nc1ccc(N2CCOCC2)cc1)c1ccc2nc(-c3ccco3)c(-c3ccco3)nc2c1	5%	1%	-1%	4%	-4%	6%
Clc1ccc2nc(N3CCN(c4ccccc4)CC3)sc2c1	3.2µM*	0.89µM*	1.4µM*	-2%	0.6µM*	?
CCCC(=O)c1ccc(-c2ccccc2)cc1	?	0%	6%	1%	17µM*	?
c1ccc(CSCc2nc3ccccc3[nH]2)cc1	?	2.5µM*	?	-8%	19µM*	?
CCCOC(=O)c1ccc(NC(=O)COC)cc1	0%	6%	2%	18%	?	?
O=C(NCCc1ccccc1)c1ccc([N+](=O)[O-])cc1	11µM*	0.45µM*	0.4µM*	-3%	3µM*	?
Cc1ccc(-c2nn(-c3cccc([N+](=O)[O-])c3)c3c2cnc2ccc(F)cc23)cc1	/	/	/	/	0%	/
SMILES	SMN2 splice enh	Rab9 promoter act	NPC1 promoter act	Luc counter	FLuc modulator	ELG1 genotoxic
O=C(Nc1cccc(-c2cn3ccccc3n2)c1)C1CC1	?	3%	26%	-2%	13µM*	?
Cc1ccc(Cl)cc1Nc1nn2c(=O)c3ccc(C(=O)NCc4ccc(F)cc4)cc3nc2s1	/	/	/	/	0%	/
O=C(COc1ccccc1Cl)Nc1cccc(S(=O)(=O)NC2=NCCCCC2)c1	/	-2%	-2%	/	19µM*	-4%
O=C(NCc1cccs1)c1ccc(CSc2nc3cccnc3n2Cc2ccc(F)cc2)cc1	/	/	/	/	-13%	/
Cc1ccc(C(=O)Nc2nc(=O)n(C(=O)c3ccccc3Cl)s2)cc1	?	3.2µM*	?	-1%	5.4µM*	?
O=C(O)c1ccc(Cl)c(S(=O)(=O)Nc2ccc3cn[nH]c3c2)c1	-4%	11%	-4%	7%	?	-8%
CCC(C)c1ccc(Nc2ncccc2C#N)cc1 (stereo unspecified)	?	?	?	-6%	21µM*	?
NNc1nc(-c2ccccc2Cl)nc2ccccc12	/	13%	9%	/	-20%	4%
O=C(N/N=C/c1ccc([N+](=O)[O-])cc1)c1ccc(NS(=O)(=O)c2cccs2)cc1	/	6%	0%	/	21µM*	1%
O=C(/C=C/c1ccccc1[N+](=O)[O-])N1CCCCC1	12%	29%	1%	-1%	-10%	6%
C/C(=N\NC(=O)C1CC1)c1cccc(NC(=O)c2cccc(Cl)c2)c1	22%	2%	3%	4%	?	0%
COc1ccccc1N(CC(=O)NC1CCCC1)C(=O)CNC(=O)c1cccs1	/	2%	-4%	/	3%	-2%
CC(C)c1ccc(NC(=O)COC(=O)C2CCCCC2)cc1	/	17%	11%	/	1.2µM*	6%
O=C(CNC(=O)c1ccccc1)OCc1cc(=O)n2cc(Br)ccc2n1	8%	-1%	-3%	-3%	-2%	4%
O=C(NC(=S)Nc1ccc2c(c1)OCO2)c1ccccc1	20µM*	1.6µM*	1.4µM*	-7%	3.8µM*	?
Cc1ccc2nc(NC(=O)/C=C/c3ccc4c(c3)OCO4)sc2c1	-59%	0%	4%	-2%	3%	?
Cc1ccc(S(=O)(=O)N2CCCc3cc(NC(=O)c4ccc(C(C)(C)C)cc4)ccc32)cc1	/	/	/	/	-1%	/
Cc1cc(=O)[nH]c2c1c(-c1ccccc1)nn2C	/	-6%	-3%	/	2%	5%
O=C(N/N=C/c1cc([N+](=O)[O-])ccc1O)NC12CC3CC(CC(C3)C1)C2	-36%	-2%	14%	4%	?	15µM*
Oc1ccc(N=Cc2ccc(OCc3ccccc3)cc2)cc1	/	-3%	-4%	-6%	13µM*	?
O=C(Nc1cccc(Br)c1)c1cc2ccccc2o1	/	2.8µM*	3.2µM*	/	2.4µM*	?
CC(C)c1ccc(OCc2ccc(C(=O)N(C)C)o2)cc1	/	1.6µM*	2.8µM*	/	24µM*	10µM*
CC(C)CCNC(=O)CN1C(=O)c2cccnc2Oc2ccccc21	15%	/	/	/	-5%	/
